Test results as given in ChEMBL document CHEMBL1157539, “Thousands of chemical starting points for antimalarial lead identification” (Nature, 2010).

Experiments:
Format in all cases: functional
Plasmodium falciparum [1] = assay: GSK_TCMDC: Inhibition of Plasmodium falciparum 3D7 in whole red blood cells, using parasite LDH activity as an index of growth. Test compounds present at 2uM
Plasmodium falciparum [2] = assay: GSK_TCMDC: Inhibition of Plasmodium falciparum Dd2 in whole red blood cells, using parasite LDH activity as an index of growth. Test compounds present at 2uM
HepG2 = assay: GSK_TCMDC: Percent inhibition of human HepG2 cell line. Test compounds present at 10uM.

SMILES | Inhibition (Plasmodium falciparum [1]) | Inhibition (Plasmodium falciparum [2]) | Inhibition (HepG2)
CC1CCC2(CC1)N=C(N)N=C(N)N2OCc1cc2ccccc2c2ccccc12 (stereo not given) | 97% | 41% | 27%
Cc1cc(Nc2cc(Cl)cc(Cl)c2)nc(N)n1 | 94% | 28% | 0%
Cn1nccc1C(=O)NCCNCc1ccc(-c2cccc(-c3nc4cc(F)ccc4[nH]3)c2)cc1.O=C(O)C(F)(F)F | 100% | 98% | 37%
Cn1c(N)c(N=O)c(=O)[nH]c1=O | 97% | 82% | 58%
CC(=O)NCC(=O)NC1=NC(=N)N(OCc2ccc3ccccc3c2)C(C)(C)N1 | 95% | 97% | 66%
CC(=O)Nc1ccc(NC(=O)c2cc(-c3cc(Cl)ccc3O)n[nH]2)cc1 | 100% | 100% | 1%
Clc1ccc(-c2[nH]c3ccccc3c2CN2CCC(N3CCCCC3)CC2)cc1 | 93% | 15% | 5%
COc1cccc(OC)c1C(=O)Nc1cccc(-c2nn3ccccc3c2-c2ccnc(Nc3cccc(F)c3)n2)c1 | 95% | 38% | 3%
O=C(O)C(F)(F)F.Oc1ccc(CC2CCCN(c3nc(NCCCOc4ccccc4-c4ccccc4)nc(N4CCNCC4)n3)C2)cc1 (stereo not given) | 95% | 77% | 56%
CCCNCc1ccc(-c2ccc(CN(Cc3cccs3)C(=O)C3CCN(C)CC3)cc2)nc1.O=C(O)C(F)(F)F | 99% | 35% | 10%
CCOC(=O)c1c(CN2CCCC2)n(-c2ccccc2)c2cc(Br)c(O)cc12 | 83% | 53% | 0%
SC(=Nc1ccc(Cl)c(Cl)c1)NN=Cc1ccccn1 | 98% | 85% | 40%
COC(=O)c1ccc2nc(-c3ccc(C(=O)NC4CCN(Cc5ccccc5)CC4)s3)[nH]c2c1 | 99% | 71% | 0%
Br.CC1CCC2(CC1)N=C(N)N=C(N)N2OCc1ccc(Br)c2ccccc12 (stereo not given) | 96% | 40% | 46%
COC1CCC(C(=O)Nc2ccc(-c3cccc(-c4nc5cccc(C)c5[nH]4)c3)cc2)CC1 (stereo not given) | 97% | 60% | 89%
COc1ccc2ccccc2c1CCCCN1CCN(CC(c2ccc(F)cc2)N2CCN(C3CCCC3)CC2)CC1.O=C(O)C(F)(F)F (stereo not given) | 88% | 51% | 88%
Cc1cc(C=C2SC(=Nc3ccccc3)N(C3CCCC3)C2=O)c(C)n1-c1ccc(Cl)cc1 | 100% | 70% | 0%
CCOC(=O)CC[C@H](NC(=O)c1ccc(NS(=O)(=O)c2ccc(-c3cnc(N)[nH]c3=O)cc2)cc1)C(=O)OCC | 95% | 2% | 5%
Fc1ccc2[nH]c(-c3ccc(-c4cccc(CN5CCC(CCN6CCCCC6)CC5)c4)cc3)nc2c1.O=C(O)C(F)(F)F | 100% | 100% | 96%
Cc1cccc2nc(-c3cccc(-c4ccc(NC(=O)c5cccc(C(N)=O)c5)cc4)c3)[nH]c12 | 100% | 61% | 25%

SMILES | Inhibition (Plasmodium falciparum [1]) | Inhibition (Plasmodium falciparum [2]) | Inhibition (HepG2)
CNC(=O)C1Cc2c([nH]c3ccc(Cl)cc23)C2(CCN(CCc3ccccc3)CC2)N1 (stereo not given) | 98% | 16% | 2%
CN1CCN(C(=O)CN2CCC3(CCC2=O)NC(=O)c2ccccc2O3)CC1 (stereo not given) | 99% | 98% | 0%
CN1CC(c2ccccc2)c2cc(O)c(CN3CCCCC3)cc2CC1Cc1ccccc1.Cl (stereo not given) | 99% | 99% | 0%
O=C(Nc1ccc(-c2cccc(-c3nc4cc(F)ccc4[nH]3)c2)cc1)c1ccncc1 | 96% | 18% | 58%
O=C(/C=C/c1ccc(Cl)c(Cl)c1)N1CCN(C(=O)Nc2ccc(C(F)(F)F)cc2)CC1 | 98% | 100% | 47%
CC1(C)C=C(c2ccncc2)c2cc(Cl)ccc2O1.Cl | 97% | 22% | 0%
CCOC(=O)CCc1cc(F)c(F)c(OC[C@H](O)CNC(C)(C)C(O)c2ccc3ccccc3c2)c1.Cl (stereo not given in full) | 99% | 92% | 12%
Cl.O=C(NCCCCN1CCC(O)(c2ccc(Cl)cc2)CC1)c1ccc(Br)cc1 | 82% | 48% | 41%
CN(C)CCC1CCCc2ccc(NC(=O)Nc3cccc(Cl)c3Cl)cc21.Cl (stereo not given) | 93% | 11% | 44%
Cc1ccc(O)cc1Nc1ccnc2cc(-c3cccc(CNCCS(C)(=O)=O)c3)ccc12 | 99% | 100% | 9%
Oc1ccc2nc(NCCCc3ccccc3)nc(NCCCc3ccccc3)c2c1 | 100% | 93% | 5%
CN(Cc1ccccc1)C(=O)c1nn(CCCN2CCC(N3CCCC3)CC2)cc1-c1ccc(Cl)c(Cl)c1 | 100% | 66% | 43%
COC(=O)c1cc(C(O)CNC(C)CCCc2ccccc2)ccc1O.Cl (stereo not given) | 99% | 97% | 17%
CN1CCN(Cc2ccc(-c3ccc4c(Nc5ccc(Oc6ccccn6)cc5)ccnc4c3)o2)CC1 | 100% | 99% | 13%
COc1ccc(C)cc1NC(=O)CSc1nc2cccnc2n1C1CCCCC1 | 89% | 78% | 14%
CN1CCN(Cc2nc(-c3ccc4c(Nc5ccc(F)c(O)c5)ccnc4c3)cs2)CC1 | 100% | 100% | 0%
CCn1c(-c2nonc2N)nc2cnc(Oc3cccc(NC(=O)c4ccc(OCCN5CCCC5)cc4)c3)cc21 | 92% | 1% | 25%
Cc1cc(N[C@@H](Cc2ccccc2)C(=O)NCCOc2ccccc2)nc(NCC2CCCCC2)n1.O=C(O)C(F)(F)F | 100% | 75% | 30%
COc1ccc2nccc([C@@H](O)CN3CCC(NCCOc4ccc(F)cc4Cl)CC3)c2c1.O=C(O)C(=O)O | 99% | 85% | 1%
CN1CCN(CCc2ccc3nc(-c4csc(Cc5cc(Cl)ccc5OCc5ccccc5)n4)[nH]c3c2)CC1 | 100% | 97% | 30%

SMILES | Inhibition (Plasmodium falciparum [1]) | Inhibition (Plasmodium falciparum [2]) | Inhibition (HepG2)
Cc1cccc(C)c1CNc1nc(N2CCOCC2)cc2c(C)c(C)[nH]c12.Cl | 92% | 64% | 51%
CCNc1cc(C(=O)N[C@@H](Cc2cccc(Cl)c2)[C@H](O)CNC(C)CCCC(C)C)cc(N2CCCCS2(=O)=O)c1.Cl (stereo not given in full) | 98% | 78% | 7%
NCc1ccc(-c2ccccc2CNC2CCN(Cc3ccccc3)CC2)cc1.O=C(O)C(F)(F)F | 94% | 3% | 20%
COc1cc2c(cc1OCCN1CCC(N)CC1)N(C(=O)/C=C/c1ccccc1Cl)CC2.Cl | 91% | 18% | 19%
COc1ccc2nccc([C@@H](O)CN3CCC(NCCOc4cc(C(F)(F)F)ccc4F)CC3)c2c1.O=C(O)C(=O)O | 100% | 83% | 13%
COc1cccc(NC(=O)NCCNc2ccnc(Nc3ccc(F)cc3)n2)c1 | 94% | 1% | 18%
CCOC(=O)CC[C@@H](NC(=O)c1ccc(NCc2ccc3ccc4nc(C)[nH]c(=O)c4c3c2)cc1F)C(=O)N[C@@H](Cc1c[nH]c2ccccc12)C(=O)OCC | 98% | 77% | 45%
CCCc1cn2c3c(cc(C(=O)N[C@@H](Cc4ccccc4)[C@H](O)CNC4CCOCC4)cc13)N(CC)S(=O)(=O)CC2.O=CO | 97% | 98% | 2%
CN(Cc1cccc(O)c1)C1CCN(c2cc(NC(=O)c3ccc(F)cc3)ccn2)C1.O=C(O)C(F)(F)F (stereo not given) | 91% | 6% | 5%
Cl.Fc1cccc(COc2ccc(Nc3ncnc4ccc(-c5nnc(C(F)(F)F)o5)cc34)cc2Cl)c1 | 100% | 77% | 14%
CN(CCCCNC(=O)c1ccc(-c2ccccc2)cc1)C1CCc2c(O)cccc2C1.O=C(O)C(=O)O (stereo not given) | 100% | 21% | 24%
CCOc1ccc(NC(C)=O)c(O)c1 | 96% | 0% | 6%
N#Cc1cccc(NC(=O)Nc2ccc(-c3csc(-c4nc5ccccc5[nH]4)c3)cc2)c1 | 100% | 97% | 63%
COc1ccc2nccc([C@@H](O)CN3CCC(NC(=O)[C@@H]4Cc5ccccc5CN4C(=O)OC(C)(C)C)CC3)c2c1 | 92% | 61% | 15%
Cc1cc(NCCc2ccccc2)nc(N/C(=N/CC(=O)OC(C)(C)C)Nc2ccc(C(F)(F)F)cc2)n1.I | 100% | 97% | 23%
CCN(CC)CCN(Cc1ccc(-c2ccc(C(F)(F)F)cc2)cc1)C(=O)Cn1cc(CCCCc2cccc(F)c2F)c(=O)c2ccccc21.O=C(O)C(O)C(O)C(=O)O | 90% | 22% | 18%
COc1ccc(-c2ccc(NC(=O)c3cccc(C#N)c3)cc2)cc1CN1CCC(O)CC1.O=C(O)C(F)(F)F | 100% | 84% | 21%
CN(C)CCOc1ccc2c(c1)CN(C)CC2c1ccccc1.Cl (stereo not given) | 91% | 0% | 15%
CC(=O)N(C)c1cccc(C(=O)Nc2cccc(-c3cccc(-c4nc5cccc(C)c5[nH]4)c3)c2)c1 | 89% | 41% | 15%
COc1ccc(CNC2Cc3ccccc3C2)cc1-c1cccc(S(=O)(=O)NCCN2CCCC2)c1.O=C(O)C(F)(F)F | 98% | 61% | 48%
